Screens from PubChem.
Only some compounds are listed: those with a hit (about 19% of all), similar ones and a draw of the others.
TDP1 cell CPT = growth inhibition of DT40 Tdp1-/-;hTDP1 cells with camptothecin (screen for TDP1 inhibitors); chicken DT40 Tdp1-/-;hTDP1 cells + 20 nM CPT, ATP luminescence, 48 h; AID 686979; Potency, µM (highest dose often 46.2 µM), hits mostly inhibitors; 420,000 compounds, 12% hits; note: nearly all actives have a fitted effect of over 55% in size
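Chicken DT40 Tdp1-/- cells stably complemented with human TDP1 were seeded at 400 cells/well in medium containing 20 nM camptothecin, exposed to pin-transferred compounds, and grown at 37 °C for at least 48 hr. Viability was read as ATP luminescence.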
HT1080 IDH1KD tx = HT-1080 IDH1 knockdown cell toxicity (counter line); HT-1080 IDH1 knockdown viability, ATP luminescence, 48 h; Potency, µM (titrated, usually from 46.1 µM), usual class: cytotoxic; 360,000 compounds, 2% hits; AID 686971
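IDH1KD HT-1080 cells, 750/well, RPMI + 5% FBS; compound pinned after 2 h settling; 48 h, 37 °C; CellTiter-Glo luminescence; % activity normalised to DMSO and no-cell wells; curves fitted, classed by r2 and efficacy.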
HT1080NT lethal = kills 2HG-producing HT-1080-NT fibrosarcoma cells. Potency, µM (top dose mostly 46.1 µM), hits mostly cytotoxic. HT-1080-NT fibrosarcoma viability, CellTiter-Glo ATP luminescence, 48 h. AID 686970. 360,000 compounds, 1.6% hits;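 note: NT is the 2HG producing partner of a matched IDH1 knockdown line; nearly all actives have a fitted effect of over 55% in size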
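Toxicity toward the 2HG-producing NT line was scored as %Activity, normalised to DMSO and no-cell wells, from CellTiter-Glo luminescence after 48 hours' treatment.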
IL-1B inflam inh = inhibitors of inflammasome signaling (IL-1 beta secretion); activity change, % at 57.5 µM; 360,000 compounds, 4.7% hits; THP-1 LPS/ATP IL-1B secretion, AlphaLISA, 16 h; active compounds read low; in the data active = activity change below about -50%; inconclusive = mostly about -30% to -49%
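THP-1 cells pretreated 1 hr with compounds (up to 57.5 uM final), then stimulated with LPS (250 ng/mL final) plus ATP (1.25 mM final); secreted IL-1B measured by AlphaLISA after 16 hr, decreased signal indicating inhibition.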
DT40 TDP1 no CPT = qHTS for Inhibitors of human tyrosyl-DNA phosphodiesterase 1 (TDP1): qHTS in cells in absence of CPT; AID 686978, 2013; Potency, µM (highest dose often 46.2 µM), usual class: inhibitors; DT40 Tdp1-/- hTDP1 cells, no CPT, ATP luminescence, 48 h; 420,000 compounds, 15% hits; note: nearly all actives have a fitted effect of over 55% in size
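Cells were dispensed at 400 per well, compounds added by pin tool, plates incubated ≥48 hr at 37 °C, then CellTiter-Glo added for 30 min at room temperature before luminescence reading. Line: DT40 Tdp1-/- complemented with hTDP1; camptothecin omitted.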
A number is an active result; . = inactive; ? = inconclusive; / = not tested or not shown; [ ] = remark or other dose. Unless noted, calls come from the whole dose curve; as a rule, active = well fitted curve in the direction sought with a large enough effect; inconclusive = small, poorly fitted or top-dose-only effect, or another doubt; inactive = no such curve, though single readings can be large; an effect the other way counts as inactive or inconclusive.

SMILES | TDP1 cell CPT | HT1080 IDH1KD tx | HT1080NT lethal | IL-1B inflam inh | DT40 TDP1 no CPT
O=C(c1cccnc1)N(Cc1ccccc1)C(c1ccccc1)c1nc2ccccc2[nH]1 (centres undefined) | . | . | . | . | ?
Fc1ccc(-c2noc3ncnc(NCCc4ccc(Cl)cc4)c23)cc1 | 15µM | / | / | / | 10µM
O=c1cc(CN2CCN(c3ccccc3)CC2)c2cc(O)c(-c3ccccc3)cc2o1 | 5.8µM | .[9.24 µM] | . | . | 10µM
O=c1c2c3nc4ccccc4nc3n(/N=C/c3ccco3)c2ncn1CCC1=CCCCC1 | 16µM | . | . | . | 21µM
COc1ccc(/C=C2\Sc3ccc(C(=O)N4CCN(Cc5ccccc5)CC4)cc3N(C)C2=O)cc1OC | 5.2µM | . | ? | . | 3.3µM
O=C(Nc1cccc(Cl)c1)N(Cc1nc2ccccc2c(=O)[nH]1)Cc1cccs1 | 23µM | . | . | ? | 23µM
CC1CCN(CCCCOc2ccccc2Br)CC1 | ? | . | . | . | ?
CCOc1ccc(NS(=O)(=O)c2ccc(C(=O)NCC(c3ccc(OC)cc3)N3CCCC3)cc2)cc1 (centres undefined) | ? | . | . | . | 13µM
O=C(NCC1(N2CCOCC2)CCCC1)c1cnn(-c2ncc3c(n2)-c2ccccc2CC3)c1C1CC1 | .[9.04 µM] | / | / | / | .
CCOC(=O)C1=C[C@@H](c2ccccc2)N(S(=O)(=O)c2ccc(C)cc2)[C@H]1c1ccc(OC)cc1 | 16µM | . | . | . | ?
COc1cccc(NS(=O)(=O)c2cc3c(cc2C)N(C)CCO3)c1 | ? | . | . | . | ?
c1ccc(CCN2CCN(c3ncnc4c3cnn4-c3ccccc3)CC2)cc1 | 23µM | . | . | . | 18µM
COc1ccccc1CNC(=O)c1cc(C)nc2ccccc12 | . | . | . | . | ?
Cc1nn(Cc2ccccc2)c(C)c1C(=O)N1CCN(S(=O)(=O)/C=C/c2ccccc2)CC1 | . | . | . | . | ?
O=C(COC(=O)c1cccc(C(=O)OCC(=O)NCc2ccc(F)cc2)n1)NCc1ccc(F)cc1 | . | . | . | . | .
COc1ccc(C(=O)NCC(=O)OCc2cccc(Br)c2)cc1 | . | . | . | . | .
O=C(OCc1cn([C@@H]2C[C@H](c3ccc(Cl)cc3)N(C(=O)c3cccs3)C[C@H]2O)nn1)c1ccccc1 | . | . | . | . | ?
CCCCN1c2cc(C)c(O)cc2C(C(=O)OCC)C1C (centres undefined) | . | . | . | . | .
CCOc1ccc(CCNC(=O)CCN2C(=O)COc3ccccc32)cc1OCC | . | . | . | . | .
CC(=O)c1ccc(NC(=O)CCc2c(C)nc3c(c2C)c(=O)n(C)c(=O)n3C)cc1 | . | / | / | / | ?
COc1ccccc1CN=Cc1[nH]c2ccc(Br)c(Cl)c2c1O | ? | . | . | . | ?
CCCCCCn1c(=O)n2n(c1=O)C[C@]1(OC(=O)Nc3cccs3)CN(S(=O)(=O)c3ccc(C)cc3)C[C@]1(O)C2 | 21µM | . | . | -51 | 13µM
Cc1cc(C)n(/N=C/c2cc([N+](=O)[O-])ccc2O)c(=O)c1 | ? | ? | . | . | ?
Cn1ncc2c(O/N=C(\N)c3ccc(C(F)(F)F)cc3)ncnc21 | 6.5µM | 16µM | 21µM | -70 | 5.2µM
CCCSc1nnc(NC(=O)Cc2coc3cc(C)ccc23)s1 | . | / | / | / | .
SMILES | TDP1 cell CPT | HT1080 IDH1KD tx | HT1080NT lethal | IL-1B inflam inh | DT40 TDP1 no CPT
O=C(Nc1ccccc1)C1Cc2c(-c3ccccc3Oc3ccccc3)ccnc2O1 (centres undefined) | ? | ? | ? | -57 | ?
CCOC(=O)c1cc(-c2ccc([N+](=O)[O-])cc2)nc2c1c(=O)[nH]c(=O)n2Cc1ccccc1 | 7.31µM | . | . | . | 5.8µM
CCNC(=S)N(Cc1cccs1)Cc1cc2cc(OCC)ccc2[nH]c1=O | ? | . | . | . | 16µM
COC(=O)[C@H]1C[C@@]2(O)CN(S(=O)(=O)c3ccc(C)cc3)C[C@@]2(OC(=O)Nc2c(C)noc2C)C[C@H]1C(=O)OC | . | . | . | . | .
CCOc1ccc(CNC(=O)c2ccccc2NC(=O)c2nsc3ccccc23)cc1 | 20.6µM | / | / | / | 18.4µM
COC(=O)c1ccc(-n2c(C)cc(C(=O)CSc3ccc(NC(C)=O)cc3)c2C)cc1 | ? | . | . | . | 23.1µM
CC1=C(C(=O)N2CCOCC2)CC(CC(=O)NC2CC2)C(=O)N1Cc1ccc(C(C)(C)C)cc1 (centres undefined) | . | . | . | . | .
CCn1nc(NC(=O)c2ccco2)c2cc3cc(C)ccc3nc21 | ? | . | . | -50 | ?
COc1ccc(C(=O)C(CCCCC(CN(C)C)C(=O)c2ccc(OC)cc2)CN(C)C)cc1 (centres undefined) | 20.6µM | ? | . | . | 5.8µM
COc1ccc(NC(=O)CN(C)C(=O)CCCSc2nc3ccccc3[nH]2)cc1 | . | . | . | . | .
O=[N+]([O-])c1ccc2cccnc2c1 | . | . | . | . | .
COc1ccc(/C=N/NC(=O)c2cc3c(ccc4ccccc43)o2)cc1OC | ? | . | . | . | ?
CS(=O)(=O)N(Cc1ccccc1)c1ccc(C(=O)Nc2ccc3c(c2)OCO3)cc1 | . | . | . | ? | ?
C(=C\c1ccccn1)/c1ccccn1 | . | . | ? | . | .
CCN(CC)CCCNC(=O)c1cn(CC)c2ccc(S(=O)(=O)N3CCc4ccccc4C3)cc2c1=O | ? | . | . | . | 29µM
CCOCCOC(=O)c1[nH]c2c(c1C)C(=O)CC(c1ccccc1)C2 (centres undefined) | 1.5µM | 0.26µM | 0.15µM | . | 0.92µM
O=C(NCc1ccc(OC(F)(F)F)cc1)C1CC(c2c(Cl)cccc2Cl)=NO1 (centres undefined) | . | . | . | . | ?
CC(=O)C1C(C)CC2C3CCC4CC(=O)CCC4(C)C3CCC21C (centres undefined) | ? | . | . | . | 21µM
COc1ccc(NS(=O)(=O)c2cccc(C(=O)N/N=C/c3cn(-c4ccccc4)nc3-c3ccccc3)c2)cc1 | 16µM | ? | ? | ? | ?
CC(=O)NC(CCS(C)(=O)=O)C(=O)Nc1cc(Cl)ccc1Cl (centres undefined) | . | . | . | . | .
COc1ccc(C(=O)/C=C/C(=O)N(Cc2ccccc2OC)C(C(=O)NC2CCCCC2)c2ccncc2)c(O)c1 (centres undefined) | ? | ? | ? | -78 | 21µM
COC(=O)c1[nH]c2cccc(OC)c2c1NC(=O)CN1CCN(c2cccc(OC)c2)C(C)C1 (centres undefined) | ? | . | . | . | 15µM
N#Cc1cccc(NC(=O)c2cc3c(s2)-c2ccc(Cl)cc2SC3)c1 | 26µM | / | / | / | 23µM
COc1ccccc1-n1ccnc(SCC(=O)NCCc2ccccc2)c1=O | . | . | . | . | .
CCOc1cc(N2CCOCC2)c(OCC)cc1NC(=O)COC(=O)CCOc1ccc(C(C)(C)C)cc1 | ? | . | . | . | ?
CCn1c(C(=O)NCc2cccc(Br)c2)cc2oc3ccccc3c21 | ? | / | / | / | 14.6µM
Cc1ccc(S(=O)(=O)N2CCOCC2)cc1NC(=O)CSc1nnc(NC2CC2)s1 | . | . | .[9.24 µM] | . | .
OC(CN1CCN(c2ccccc2Cl)CC1)c1ccccc1 (centres undefined) | . | ? | 16µM | . | .
Cc1ccccc1NS(=O)(=O)c1cc(C(N)=O)ccc1C | . | . | . | . | .
Cc1nn2c(c1-c1ccc(Cl)cc1)N=C(c1ccco1)CC2c1ccccc1 (centres undefined) | 15µM | ? | ? | ? | ?
